Screen size: about 53,000 sequences; about 3,700 (7%) were called active.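 The calls were made as follows: active = gene knockdowns whose robust z-score for IL-1 alpha signal is at least 2 or at most -2, so actives lie on both sides; inactive = the rest.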 This excerpt belongs to a sample that is enriched for actives.

A short description of this experiment: Components of the Cytosolic LPS Sensing Pathway: Gene Identification via Genome-wide siRNA Screen. The note with it: RAW264.7 macrophages, IL-1a HTRF, actives lie on both sides, screened at 100 nM (by protocol), cells primed 5 h with Pam3CSK4 first. The source says: Non-canonical inflammasome activation by cytosolic LPS is a critical component of the host response to Gram-negative bacterial infection, however we lack a comprehensive understanding of the cellular processes that control this pathway. Here we describe a genome-wide siRNA screen to identify genes regulating the mouse macrophage IL-1 alpha response to cytosolic LPS.
RAW264.7 cells were maintained in complete DMEM media, comprising DMEM with 4.5 g/L glucose, 10% FBS (Gemini Bio-Products, West Sacramento, CA), 2 mM Glutamine (Lonza) and 20 mM HEPES (Lonza), hereafter complete DMEM.
The RNAi screen was conducted in 384-well format using the Ambion Silencer Mouse Genome siRNA Library (#4391425), which consists of three unique, nonoverlapping, nonpooled siRNAs for each of 17,000 gene targets. siRNA reagents ([…]) were stamped into 384-well white flat-bottom microplates (Corning, 3570) using a Velocity11 VPrep liquid handling system (Agilent) integrated into a BioCel robotic platform (Agilent) in columns 1-22, leaving columns 23-24 empty for negative (Ambion, Negative control #1) and positive (mouse Casp4) controls, respectively. The median value of each plate's negative control column was used to normalize sample wells, and the positive control was used to assess transfection efficiency and assay performance.
Lipofectamine RNAiMAX Transfection Reagent ([…]; Invitrogen) was added in […] serum-free, antibiotic-free media to plate wells using a Thermo Scientific Matrix WellMate and Microplate Stacker. Plates were incubated for 45 min at room temperature to allow for the sufficient formation of siRNA-lipid complexes. Cells were seeded at a density of 1x10^4 cells per well in 20 microL media containing 20% (vol/vol) FBS without antibiotics. The final concentration of siRNA in each well was 100 nM. Cells were cultured for 48h at 37 degrees C in 5% CO2 before addition of […] of TLR ligand Pam3CSK4 for 5 hours. The medium was then removed, replaced with […] growth media and cell were transfected with […] of LipidA and TransIT-TKO (Mirus) for 24 hour. At the end of the LipidA treatment, […] of supernatant was transferred to a 384 Greiner Bio-one non-binding low volume plate and […] of IL-1a HTRF reagent (Cisbio, 62MIL1APEH) was added and incubated at room temperature overnight. The plates were read on an EnVision plate reader (PerkinElmer). Cell viability was measured by adding 20ul Cell Titer Glo to the original plate and running a luminescence read on the EnVision. The quantified IL-1a signal for each siRNA gene-targeted well was divided by the median of the negative control wells and multiplied by 100 to achieve a negative control normalized value for each well/siRNA. This normalized value was then used to generate a robust z-score by first taking the log of each value and then by subtracting the median and dividing by the […].
(In general: TR-FRET usually uses a lanthanide donor and a delayed reading to cut background.)
With GGUAGAAACUGACCACAUATT against Aifm1, the z-score was 0.917 (inactive).

For the sequence CGCGGAGUUUCGAAGUGUCTT against Drd4, the z-score is 3.64 (active).

With GAUGCCCAAUGUGCAAAUGTT against Defa-rs12, the z-score is 1.06 (inactive).

In the case of GCUUCUGUGGGCAACAGUUTT against Cryba1, the z-score is 0.0577 (inactive).

Turning to GUAAUCACCUUAAAGAUGUTT against Cebpb, the z-score was 1.32 (inactive).

With GCGGCUCCAUCAGAAAAUGTT against Htatip2, the z-score is 0.526 (inactive).

Take GCCAGUUUAAGUCUCUCCATT against Tmem168: the z-score is -2.37 (active).

GGUACAAUACAUUCAAACATT against Serpinb6c: the z-score was -0.82 (inactive).

With GGGACUUUGAUUUUGAGAGTT against Ppp1r3f, the z-score is -1.58 (inactive).

Consider GCUGAGACCCAGAUGCAAUTT against Mal, for which the z-score was 0.858 (inactive).

GGUGUCCCUUAAUGUGUCCTT against Heg1: the z-score was 0.671 (inactive).

Take CCACCUAUCAGGAUUCAACTT against Sf3b6: the z-score is -3.37 (active).

Turning to GGACCAGCUUGAAGCUGAATT against Atl2, the z-score was 0.388 (inactive).

Consider GCUCGAUAUAAUUUCACACTT against Neto1, for which the z-score was -0.75 (inactive).

Turning to GGCAAAGGACUUCAUGGCUTT against B4galt4, the z-score is -1.42 (inactive).

With GGAGAUUGACCUGGUCAACTT against Cav1, the z-score is 1.44 (inactive).

On to GGUCCACAAUGGCAUCAUATT against Elf4, for which the z-score is 2.13 (active).

GGAGGUUGUGAUCUUGAAATT against Tbc1d23: the z-score is -0.000244 (inactive).

For GGAGGAAGCUGAACUCUGGTT against Ehmt2, the z-score is -0.655 (inactive).

Turning to GGUGGGUCAAUGAUCCAGGTT against Fabp9, the z-score was -2.11 (active).

For GGCUAAAACAGGAAAUCUGTT against Mip, the z-score is -0.398 (inactive).

In the case of GGAUCUGUACAAGACUUAUTT against Olfr800, the z-score is -0.011 (inactive).

Consider CGAUUUGCCCAAUAAAGAATT against Scn9a, for which the z-score was 0.223 (inactive).

On to GGUAUUAUGACCAGAUUAUTT against Plxnb3, for which the z-score is 0.736 (inactive).

As for GGACAUAGAUCUACCUGAATT against Ctsb, the z-score is -1.48 (inactive).

On to GGAAAACAGCUUUGAUUGGTT against Tmem232, for which the z-score is 0.868 (inactive).

In the case of GGUGAGCUUGGUUUCUAAATT against Gdf15, the z-score is 2.28 (active).

As for GGACUUCUUACUGGAAUCATT against Slc5a12, the z-score is 0.944 (inactive).

For GGAAUUAAAGAGGAACUCCTT against Adamts20, the z-score was 0.172 (inactive).

As for GGCCAUAAACAACCAUUUATT against Ppp1r1b, the z-score was 0.747 (inactive).

Turning to GGAGUGUAGUAAAUGUACCTT against Ppp1r13b, the z-score is 3.97 (active).

GGAAACCUCCGAAAGGCAUTT against Rcor1: the z-score is -0.0503 (inactive).

For GGCCACUUGCCUAUUGUGATT against Anxa6, the z-score is -0.343 (inactive).

On to GGAAAGCUCUCAAUACCUGTT against Olfr633, for which the z-score was -0.688 (inactive).

In the case of GGAACUAAAUCUUCCAUCCTT against Chit1, the z-score was -1.02 (inactive).

Turning to GGCUUCUUUUUAAAAGUAGTT against Pcid2, the z-score is -1.28 (inactive).

Turning to GCAUCUAACUACUUGGGCCTT against Hhip, the z-score was 1.18 (inactive).

Turning to GGUGCUGCACAAAUACAUATT against Eef1aknmt, the z-score was 0.715 (inactive).

Consider CCAUGAUUAAGGGUCUCUATT against Ldha, for which the z-score was 0.111 (inactive).

In the case of GGCUAACCUGAGCAAACAGTT against Plvap, the z-score was -2.21 (active).

Take GGGCAAGAGAGUAGAACUGTT against Ambra1: the z-score was 0.383 (inactive).

Take GGCAAAGACAAGAAGCUGUTT against Drap1: the z-score was -0.445 (inactive).

For GACCUGAAUAAAGACUGUCTT against Cort, the z-score was 0.697 (inactive).

For the sequence GGUGCCAGAUGUCAAGAAATT against Rpn2, the z-score is -0.685 (inactive).

In the case of “GGAAAACUGCUUUGAGCUGTT against Thap7”, the z-score was 2.72 (active).

On to CGAAGAGAAGUUAUUUGUATT against Mrps23, for which the z-score was 1.19 (inactive).

Consider GCACAACAAGCGAUGUCAUTT against Myo9b, for which the z-score is -2.13 (active).

With GCAUGGAGAGAACCUGAAATT against Trim69, the z-score is -0.801 (inactive).

Consider GGGUUAUGGAUUUGAAGUGTT against Tmem131l, for which the z-score was 1.3 (inactive).

As to GGAUCCAGAAGAGCAUCUCTT against Sap30, the z-score is -0.33 (inactive).

With GGUCGCUGGAGACCUUAGUTT against Hjurp, the z-score is -1.88 (inactive).

On to GGUAGUGAAAAUGAAGAGUTT against Gtf2h1, for which the z-score is 0.892 (inactive).

As to GGACUUACAUGGAAUUUUATT against Eftud2, the z-score was -2.07 (active).

Regarding CCUAUGCUUUUUUGUAAGATT against Il13ra2, the z-score is 0.126 (inactive).

GGAGUUCGACAUUAGCGGATT against Ehf: the z-score is 0.0965 (inactive).

On to GCUGAACCUAUGAGGGAGATT against Gpank1, for which the z-score is 0.809 (inactive).

With CGUCUAGGAAGGAAACAGGTT against Stk32a, the z-score was -1.54 (inactive).

In the case of GAAGAGACCUUCACAAAGUTT against Hnrnpll, the z-score was -1.52 (inactive).

Take GCAAAGUGGAUAUAGUGUCTT against Gprin1: the z-score was -0.217 (inactive).

In the case of GGAAUGAAACCAAGUAUAATT against Calcb, the z-score was 0.853 (inactive).

For the sequence GGAAAGAAGAACCAAGCUCTT against Med6, the z-score was -1.01 (inactive).

GGUUCUAGACAAUUACCUGTT against Clic1: the z-score was 2.43 (active).

As to GCAUUUGAAUCGACUACAGTT against Vti1b, the z-score was 0.691 (inactive).

With GGAGACCUCAGCUGAUAUUTT against Tmem109, the z-score was 0.51 (inactive).

Take GGUAUUUUUUUCUCAGCCATT against Dhdh: the z-score is -0.937 (inactive).

As for CCUAGGGACAUUGGUUAUUTT against Sema4f, the z-score was 2.16 (active).

Regarding GGAAAUCCUCAGACAAAUGTT against Pdc, the z-score was 0.93 (inactive).

GGAGCAUUGCUCUUCUUCATT against Get4: the z-score was -0.073 (inactive).

With CGCUGAAAUGGUGAAUAAATT against Recql, the z-score is -0.0529 (inactive).

For GCCUUUGCAUGGCAGUCUATT against Zfp825, the z-score was -0.716 (inactive).

Take GGCAUUAGCUACCUGGACATT against 1700013G24Rik: the z-score was 3.44 (active).

Turning to GGAGCUUAGAGGAACGAAUTT against Cyp2j9, the z-score was 1.4 (inactive).

Consider GGUGUCUGAGUAAUUCUGGTT against Zscan5b, for which the z-score is -1.55 (inactive).

For CCAGAUGUUACGAAUGAAATT against Tmem209, the z-score is -1.65 (inactive).

In the case of CCCAAGCACCAGCCCUAUATT against Frmd8, the z-score was -1.58 (inactive).

For GGAAAAACUGGUCUAUCAATT against Polr3f, the z-score is 1.47 (inactive).

For the sequence GCAACAAAAGGCCUAAUCATT against 4930550C14Rik, the z-score was -1.74 (inactive).

Regarding GCUACUUCGGGAAUUUUACTT against Ttc21a, the z-score was -1.16 (inactive).

Consider GGGAUUUCUUACCCUGUUUTT against Prr7, for which the z-score is -0.222 (inactive).

Take GGGAUGCUGUAGAUGGAAUTT against Olfr978: the z-score was 0.0466 (inactive).

In the case of GGAUCUUGAAGCCAAAUACTT against Ccdc127, the z-score was 2.56 (active).

Turning to GCGGGUAUGAUGGUACCUUTT against Pomt2, the z-score is 1.39 (inactive).

For the sequence GGUCUCUCAUUACCACAUUTT against Olfr69, the z-score is 1.75 (inactive).

As for “CCUUCCUCGUGAUUCGCUATT against Lman2l”, the z-score is -0.461 (inactive).

On to GCUGUAAACCGAAUCAAAGTT against Khdc4, for which the z-score is 0.0586 (inactive).

On to GGAAUAACAGCCUUGUAUUTT against Slc25a15, for which the z-score was -0.145 (inactive).

In the case of GCCAUAUCAACCGUAUUGGTT against Lzts3, the z-score was -2.58 (active).

For the sequence GCCAAGUGAUUGAAAAAACTT against Lnpk, the z-score was -0.423 (inactive).

Turning to GGAAAAGGAAUUCUCCAGATT against Atrip, the z-score is 0.624 (inactive).

GCAUGAAGUUGCACAUCCCTT against Cox8b: the z-score is -0.42 (inactive).

For the sequence GGAUUAUAUGCCAAGUGAUTT against Phyh, the z-score is 0.179 (inactive).

As to CCAAGUAGAUAGGAAUUAUTT against Eps8, the z-score was 2 (inactive).

For CCUUUUGUUUUACCUACUCTT against Tbx22, the z-score is 2.32 (active).

Regarding CUCCCUGGCAUUAAUCCGUTT against Tepp, the z-score is 0.0788 (inactive).

As for “GGCAAUUGUCUCAUUCUGATT against Olfr631”, the z-score is 0.806 (inactive).

Consider GGAAGUUUAAAGUCUAGAATT against Adcy7, for which the z-score was 0.477 (inactive).

For GCCGGAGUGCACAAUCAAATT against Rarres2, the z-score is 0.908 (inactive).

GGAAAUCAGCUGAAUUACUTT against Dicer1: the z-score is 1.07 (inactive).

As for GCGAUUUGUGGUUCUCAUATT against Rnf103, the z-score is -0.559 (inactive).

For the sequence GGAUUUUACAGUUUUUGGATT against Pccb, the z-score was 1.01 (inactive).

Regarding GGCACAUGGAGUGGACAAGTT against Blvrb, the z-score is 3.2 (active).

As for GGUCUGAGUUUUAAACAGUTT against Gmfb, the z-score was 1.13 (inactive).

Regarding CGUGUAAGUUUUGAUUCUATT against Calr, the z-score is 0.815 (inactive).

For GGAGGGUAUUAGUGCACUGTT against Ptpn1, the z-score is -0.111 (inactive).

Regarding GCAAAUCAUGACUAUUGUATT against Atat1, the z-score is 0.00079 (inactive).

In the case of GGUUACAUGGAUUGAAGCUTT against Scrn3, the z-score is 0.183 (inactive).

Regarding CCAUGUGACAGCAUUGUUGTT against Axin1, the z-score is 0.754 (inactive).

The values are drawn from PubChem BioAssay AID1508600 (Functional Genomics Laboratory (NCATS/FGL), 2020).
